Our source for the growth inhibition, inhibition and outcome values is PubChem BioAssay.

Experiment [1] can be described thus: antimalarial activity against Dd2 strain (AID 2302;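 active means growth inhibition above 50% at the single 2 µM test dose, taken to imply half-maximal potency below 2 µM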;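 further: 0% = DMSO untreated growth and 100% = chloroquine plus artemisinin killed control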). The note with it: P. falciparum Dd2 in RBCs, LDH growth readout, 72 h; at 2 µM; hits give high values.
Experiment [2] can be described thus: HepG2 cytotoxicity, primary screen, cytotoxicity control for P. falciparum antimalarial project, cell-based, ATP luminescence (AID 2303;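 active means inhibition above 50%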;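 further: 0% = DMSO wells and 100% = digitonin-killed cells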). Conditions: HepG2 viability, 24-48 h, at 10 µM, hits give high values.
Experiment [3] has as its target L-lactate dehydrogenase (Plasmodium falciparum (isolate CDC / Honduras)) (UniProt Q27743). In words: PfLDH activity inhibition – cell lysate, 3D7 strain, counter-screen for P. falciparum growth inhibition project (AID 2304).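 Further: 0% = vehicle and 100% = reference inhibitor.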 The note with it: P. falciparum 3D7 crude extract, LDH APAD/NBT absorbance; at 2 µM; hits give high values.
Experiment [4] is described as follows: inhibition of 3D7 malaria parasite growth – strain 3D7 (AID 2306).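 Further: 0% = DMSO wells and 100% = chloroquine plus artemisinin control wells.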 The note with it: P. falciparum 3D7 erythrocytic growth, LDH absorbance, 72 h; at 2 µM; hits give high values.
For experiment [5], the target named is Calcium-dependent protein kinase 1 (Plasmodium falciparum (isolate 3D7)) (UniProt P62344). In words: PfCDPK1 kinase inhibitors, biochemical, TCAMS library (AID 1159585; cut-off not given, nearly all actives have IC50 up to about 0.98 µM;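 further: inhibitors leave more ATP so luminescence rises with inhibition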). Conditions: recombinant PfCDPK1, Kinase-Glo ATP depletion luminescence. Background: In Kinase-Glo more light means more ATP remaining.
Calcium-dependent protein kinase 1 (Plasmodium falciparum (isolate 3D7)), sequence (P62344 whole entry, looked up): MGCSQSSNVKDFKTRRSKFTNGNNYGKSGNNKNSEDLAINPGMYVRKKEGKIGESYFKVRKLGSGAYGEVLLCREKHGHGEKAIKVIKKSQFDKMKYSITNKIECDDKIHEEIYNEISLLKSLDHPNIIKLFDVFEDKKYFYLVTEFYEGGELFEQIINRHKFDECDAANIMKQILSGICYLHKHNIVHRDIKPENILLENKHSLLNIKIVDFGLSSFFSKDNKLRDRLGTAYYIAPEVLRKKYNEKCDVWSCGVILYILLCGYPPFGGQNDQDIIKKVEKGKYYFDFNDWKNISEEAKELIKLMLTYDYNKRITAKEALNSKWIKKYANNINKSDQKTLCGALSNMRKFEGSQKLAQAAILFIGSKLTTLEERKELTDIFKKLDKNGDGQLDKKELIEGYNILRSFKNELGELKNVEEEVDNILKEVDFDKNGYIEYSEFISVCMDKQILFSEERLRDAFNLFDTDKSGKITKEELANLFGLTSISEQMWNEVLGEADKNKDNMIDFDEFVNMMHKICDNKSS
The target of experiment [6] is Plasmodium falciparum protein kinase 6 (PK6, PF3D7_1337100) (UniProt Q8IDW1). Nature of the experiment: PfPK6 kinase inhibitors, biochemical, TCAMS library (AID 1159586). Conditions: recombinant PfPK6, Kinase-Glo ATP depletion luminescence.
Plasmodium falciparum protein kinase 6 (PK6, PF3D7_1337100), sequence (Q8IDW1 1-305): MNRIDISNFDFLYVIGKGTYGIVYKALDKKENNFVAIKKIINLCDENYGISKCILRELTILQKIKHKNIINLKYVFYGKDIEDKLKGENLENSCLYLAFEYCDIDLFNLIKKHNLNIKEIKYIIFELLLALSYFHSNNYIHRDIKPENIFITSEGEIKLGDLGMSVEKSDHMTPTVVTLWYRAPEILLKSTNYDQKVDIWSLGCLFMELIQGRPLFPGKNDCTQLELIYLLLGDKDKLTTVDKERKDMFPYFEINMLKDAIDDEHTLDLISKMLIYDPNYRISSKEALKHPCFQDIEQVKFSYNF
In experiment [7] the target is Protein kinase 7 (PK7), Plasmodium falciparum 3D7 (PF3D7_0213400) (UniProt Q7YTF7). In words: inhibition of Plasmodium PK7 catalytic activity – biochemical, TCAMS antimalarial set, Kinase-Glo luminescence (AID 1159587). Conditions: recombinant PfPK7, Kinase-Glo ATP depletion luminescence.
Protein kinase 7 (PK7), Plasmodium falciparum 3D7 (PF3D7_0213400), sequence (Q7YTF7 1-343): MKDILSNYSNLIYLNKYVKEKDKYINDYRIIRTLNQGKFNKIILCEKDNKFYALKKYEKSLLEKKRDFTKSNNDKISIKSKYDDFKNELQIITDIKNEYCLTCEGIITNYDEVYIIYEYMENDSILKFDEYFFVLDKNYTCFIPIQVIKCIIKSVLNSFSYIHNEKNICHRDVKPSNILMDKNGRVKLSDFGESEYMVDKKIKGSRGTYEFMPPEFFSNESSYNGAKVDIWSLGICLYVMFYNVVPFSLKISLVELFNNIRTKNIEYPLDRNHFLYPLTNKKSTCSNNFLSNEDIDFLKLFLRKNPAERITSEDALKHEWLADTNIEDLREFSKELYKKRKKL
In experiment [8] the target is Calcium-dependent protein kinase 4 (Plasmodium falciparum (isolate 3D7)) (UniProt Q8IBS5). Nature of the experiment: PfCDPK4 kinase inhibitors, biochemical, TCAMS library (AID 1159588; cut-off not given, nearly all actives have IC50 up to about 0.91 µM). Conditions: recombinant PfCDPK4, Kinase-Glo ATP depletion luminescence.
Calcium-dependent protein kinase 4 (Plasmodium falciparum (isolate 3D7)), sequence (Q8IBS5 whole entry, looked up): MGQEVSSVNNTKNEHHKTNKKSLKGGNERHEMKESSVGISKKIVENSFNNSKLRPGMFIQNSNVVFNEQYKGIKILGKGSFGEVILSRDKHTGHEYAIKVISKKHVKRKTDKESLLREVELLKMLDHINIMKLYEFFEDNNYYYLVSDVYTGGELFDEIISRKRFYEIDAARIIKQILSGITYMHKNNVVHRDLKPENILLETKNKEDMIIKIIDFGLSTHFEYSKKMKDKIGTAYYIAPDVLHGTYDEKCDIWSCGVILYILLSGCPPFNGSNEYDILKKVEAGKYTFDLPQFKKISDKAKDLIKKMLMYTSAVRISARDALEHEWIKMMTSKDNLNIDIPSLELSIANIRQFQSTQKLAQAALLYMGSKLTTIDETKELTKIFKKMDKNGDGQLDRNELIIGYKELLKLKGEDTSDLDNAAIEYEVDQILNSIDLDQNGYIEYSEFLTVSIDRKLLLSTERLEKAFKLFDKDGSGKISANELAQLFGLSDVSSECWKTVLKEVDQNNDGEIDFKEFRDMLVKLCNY

A number with no mark means an inactive call. For some of these results: Entries with a potency or affinity are not part of this list. The source made the active and inactive calls. Unless noted, how the calls were made is not given here.

L-lactate dehydrogenase (Plasmodium falciparum (isolate CDC / Honduras)), sequence (Q27743 whole entry, looked up): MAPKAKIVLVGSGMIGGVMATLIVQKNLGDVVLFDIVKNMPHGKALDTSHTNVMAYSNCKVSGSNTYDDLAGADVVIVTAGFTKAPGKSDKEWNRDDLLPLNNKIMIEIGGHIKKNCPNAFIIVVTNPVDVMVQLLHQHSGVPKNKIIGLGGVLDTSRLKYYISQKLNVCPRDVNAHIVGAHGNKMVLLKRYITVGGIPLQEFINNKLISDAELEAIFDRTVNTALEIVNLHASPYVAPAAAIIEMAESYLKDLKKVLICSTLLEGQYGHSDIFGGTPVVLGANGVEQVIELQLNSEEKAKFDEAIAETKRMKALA

As for `Cc1cccc2[nH]c(-c3cccc(-c4ccc(NC(=O)NCc5cccc(F)c5)cc4)c3)nc12`, the growth inhibition was 83% (active) in experiment [1] and 101% (active) in experiment [4]. Also, the results for the inhibition in experiment [2] and in experiment [3] were 40% and -4%, respectively. The outcome in experiment [5], in experiment [6], in experiment [7] and in experiment [8] was inactive.
As for `CCOc1c(CNCCCNc2cc(=O)c3ccccc3[nH]2)cc(I)cc1OC`, the figures for the growth inhibition in experiment [1] and in experiment [4] were 6% and 91% (active), respectively. The inhibition – broadly, the drop in the measured response relative to a control, in per cent – in experiment [2] is -4%; in experiment [3], 2%. For the same compound, the result in experiment [5], in experiment [6], in experiment [7] and in experiment [8] was inactive.
As to `O=S(=O)(c1ccc(OCc2ccc(Cl)cc2)cc1)c1cc2c(cc1O)CCN(C1CCC1)CC2`, the figures for the growth inhibition in experiment [1] and in experiment [4] were 63% (active) and 99% (active), respectively. The inhibition in experiment [2] was 11%; in experiment [3], 3%. Also, the result in experiment [5], in experiment [6], in experiment [7] and in experiment [8] was inactive.
On to `N#CC(c1cccc(Cl)c1)c1ccc2c(C(F)(F)F)cc(C(F)(F)F)nc2n1` (stereo not given), for which the growth inhibition in experiment [1] is 97% (active); in experiment [4] it was 96% (active). Also, the inhibition is 52% (active) in experiment [2] and 4% in experiment [3]. In addition, the result in experiment [5], in experiment [6], in experiment [7] and in experiment [8] was inactive.
Regarding `Cc1cccc(-c2nc3cc(NC(=O)c4ccc([N+](=O)[O-])o4)ccc3o2)c1`, the growth inhibition in experiment [1] is 73% (active); in experiment [4], 94% (active). Besides, the inhibition is 8% in experiment [2] and 4% in experiment [3]. In addition, the result in experiment [5], in experiment [6], in experiment [7] and in experiment [8] was inactive.
For `O=C(Nc1ccc(Cl)cc1)c1cccc(S(=O)(=O)NC2CCN(CC3CCCCC3)C2)c1` (stereo not given), the growth inhibition in experiment [1] was 41%; in experiment [4], 90% (active). Also, the results for the inhibition in experiment [2] and in experiment [3] were 80% (active) and -2%, respectively. The outcome in experiment [5], in experiment [6], in experiment [7] and in experiment [8] was inactive.
As to `O=c1c(Br)c(C(F)(F)F)[nH]c2ccc(Oc3ccccc3)cc12`, the figures for the growth inhibition in experiment [1] and in experiment [4] were 17% and 91% (active), respectively. For the same compound, the inhibition in experiment [2] is 6%; in experiment [3], 0%. Moreover, the outcome in experiment [5], in experiment [6], in experiment [7] and in experiment [8] was inactive.
Take `O=C(Nc1cccc(CCNCc2ccccc2)c1)Nc1cccc2ccccc12`: the values for the growth inhibition in experiment [1] and in experiment [4] were 8% and 102% (active), respectively. Also, the inhibition in experiment [2] was 13%; in experiment [3], 1%. In addition, the outcome in experiment [5], in experiment [6], in experiment [7] and in experiment [8] was inactive.
As for `COc1cccc(-c2cnc(-c3ccncc3)nc2C2CCN(Cc3ccc(NC(C)=O)cc3)CC2)c1`, the growth inhibition in experiment [1] was -3%; in experiment [4] it was 89% (active). Moreover, the inhibition in experiment [2] was 17%; in experiment [3], 0%. Further, the outcome in experiment [5], in experiment [6], in experiment [7] and in experiment [8] was inactive.
For `COc1c(C2CCN(CCCCNC(=O)c3ccc(C)c(-c4ccc(C(F)(F)F)cc4)c3)CC2)ccc2c1CCCC2`, the results for the growth inhibition in experiment [1] and in experiment [4] were 79% (active) and 86% (active), respectively. Further, the values for the inhibition in experiment [2] and in experiment [3] were 76% (active) and -5%, respectively. For the same compound, the outcome in experiment [5], in experiment [6], in experiment [7] and in experiment [8] was inactive.
Take `CCCCCOc1ccc(C(O)C(CN2CCCCC2)c2ccccc2)cc1` (stereo not given): the growth inhibition was 95% (active) in experiment [1] and 98% (active) in experiment [4]. Besides, the inhibition was 11% in experiment [2] and 5% in experiment [3]. Also, the result in experiment [5], in experiment [6], in experiment [7] and in experiment [8] was inactive.
As to `CN1CCN(Cc2ccc(OCc3cccc(COc4ccc(CN5CCN(C)CC5)cc4I)c3)c(I)c2)CC1`, the growth inhibition is 69% (active) in experiment [1] and 92% (active) in experiment [4]. The results for the inhibition in experiment [2] and in experiment [3] were 93% (active) and 0%, respectively. Further, the outcome in experiment [5], in experiment [6], in experiment [7] and in experiment [8] was inactive.
In the case of `Cc1noc(-c2cccs2)c1C(=O)NCCc1cccc(Cl)c1`, the growth inhibition in experiment [1] was 95% (active); in experiment [4], 97% (active). The figures for the inhibition in experiment [2] and in experiment [3] were -17% and 0%, respectively. Besides, the outcome in experiment [5], in experiment [6], in experiment [7] and in experiment [8] was inactive.
As for `NC(=NC1CC1)c1ccc2nc(CCCCCc3nc4ccc(C(N)=NC5CC5)cc4[nH]3)[nH]c2c1`, the growth inhibition in experiment [1] was 72% (active); in experiment [4], 89% (active). Further, the values for the inhibition in experiment [2] and in experiment [3] were -3% and 2%, respectively. For the same compound, the result in experiment [5], in experiment [6], in experiment [7] and in experiment [8] was inactive.
For the compound `CCC(CN1C(=O)C(c2ccccc2)(c2ccccc2)N=C1N)c1ccccc1` (stereo not given), the growth inhibition in experiment [1] and in experiment [4] was 98% (active) in each case. Further, the inhibition in experiment [2] was 11%; in experiment [3], -2%. The result in experiment [5], in experiment [6], in experiment [7] and in experiment [8] was inactive.
As to `CC(C)COc1ccc(Cl)cc1Cc1ccc(-c2nc3c(F)cccc3[nH]2)o1`, the growth inhibition in experiment [1] is 47%; in experiment [4], 98% (active). For the same compound, the inhibition in experiment [2] is 15%; in experiment [3], -1%. The outcome in experiment [5], in experiment [6], in experiment [7] and in experiment [8] was inactive.
Take `CC(C)(C)C1CC(=O)C[C@@H]2C(=O)N(C3CCCCC3)C(=O)[C@H]12` (stereo not given in full): the growth inhibition in experiment [1] was 27%; in experiment [4] it was 97% (active). In addition, the inhibition in experiment [2] and in experiment [3] was -2% in each case. The result in experiment [5], in experiment [6], in experiment [7] and in experiment [8] was inactive.
Regarding `CCCc1cc(C)ccc1OCCCON1C(N)=NC(N)=NC1(C)C`, the growth inhibition in experiment [1] and in experiment [4] was 97% (active) each time. For the same compound, the inhibition is 64% (active) in experiment [2] and 2% in experiment [3]. For the same compound, the outcome in experiment [5], in experiment [6], in experiment [7] and in experiment [8] was inactive.
Turning to `O=C(/C=C/c1cccc(OC(F)(F)F)c1)NCCCCCN1CCC(c2c[nH]c3ccccc23)CC1`, the growth inhibition in experiment [1] was 13%; in experiment [4], 93% (active). The inhibition is 27% in experiment [2] and -6% in experiment [3]. Also, the outcome in experiment [5], in experiment [6], in experiment [7] and in experiment [8] was inactive.
Regarding `Cc1cc(NC(=O)c2cccs2)ccc1OC1CCN(Cc2ccc(F)cc2)CC1`, the growth inhibition in experiment [1] is 92% (active); in experiment [4] it was 94% (active). The inhibition in experiment [2] is 7%; in experiment [3], -1%. Moreover, the result in experiment [5], in experiment [6], in experiment [7] and in experiment [8] was inactive.
